Assay outcomes deposited in PubChem by National Center for Advancing Translational Sciences (NCATS).
Sfp inh: qHTS Assay for Inhibitors of Bacillus subtilis Sfp phosphopantetheinyl transferase (PPTase); 4'-phosphopantetheinyl transferase ffp (Bacillus subtilis), Q9F4F7; Biochemical Sfp PPTase activity, qHTS; Potency, µM, for inactives: largest response in the series, negative = inhibition, actives largely listed as inhibitors; 3.5% of 310,000 active; AID 1490, 2009;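 further: the enzyme is Sfp with the accession as filed and its product quenches rhodamine fluorescence; 0% = enzyme reaction without inhibitor and -100% = no enzyme wells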
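Fluorescence-quenching assay with 15 nM Sfp, 5 uM rhodamine-CoA and 12.5 uM BHQ-2-labelled ybbR peptide in pH 7.6 Hepes/MgCl2 buffer. Enzyme was pre-incubated with compound for 15 min at room temperature. Rate was taken from the 30-min fluorescence change (525/598 nm).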
JMJD2A Tudor inh: qHTS Assay for Inhibitors of JMJD2A-Tudor Domain; Lysine-specific demethylase 4A (Homo sapiens), O75164; AlphaScreen JMJD2A-Tudor / H3K4me3 peptide binding; Potency, µM (titrated, usually from 114 µM), inactives show at the top dose activity change, negative = inhibition, actives largely listed as inhibitors; 4.4% of 390,000 active; AID 504339, 2011; further: on the % scale 0 is the no-effect control and ±100 the full control effect; nearly all actives have a fitted effect of over 50% in size
BAZ2B inh: qHTS Assay for Inhibitors of BAZ2B; Bromodomain adjacent to zinc finger domain protein 2B (Homo sapiens), Q9UIF8; AlphaScreen BAZ2B-H3K14Ac peptide displacement; Potency, µM (series often up to 114 µM), without a hit: top-dose activity change, negative = inhibition, most hits filed as inhibitors; 4.4% of 360,000 active; AID 504333, 2011; further: on the % scale 0 is the no-effect control and ±100 the full control effect; nearly all actives have a fitted effect of over 60% in size
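In this displacement format the biotinylated H3(5-23) peptide acetylated at Lys14 serves as ligand at 50 nM, with BAZ2B at 50 nM in PBS pH 7.4 containing 0.01% Tween-20. Donor and acceptor beads are 10 ug/mL final.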
G9a block: qHTS Assay for Inhibitors of Histone Lysine Methyltransferase G9a; G9a H3K9 monomethylation, AlphaScreen, 2 h; Potency, µM (titrated, usually from 102 µM), inactives show at the highest dose activity, negative = inhibition, most hits filed as inhibitors; 8.8% of 350,000 active; AID 504332, 2011; further: on the % scale 0 is the no-effect control and ±100 the full control effect; nearly all actives have a fitted effect of over 75% in size
Target sequence (Q96KQ7 913-1193 limits assumed): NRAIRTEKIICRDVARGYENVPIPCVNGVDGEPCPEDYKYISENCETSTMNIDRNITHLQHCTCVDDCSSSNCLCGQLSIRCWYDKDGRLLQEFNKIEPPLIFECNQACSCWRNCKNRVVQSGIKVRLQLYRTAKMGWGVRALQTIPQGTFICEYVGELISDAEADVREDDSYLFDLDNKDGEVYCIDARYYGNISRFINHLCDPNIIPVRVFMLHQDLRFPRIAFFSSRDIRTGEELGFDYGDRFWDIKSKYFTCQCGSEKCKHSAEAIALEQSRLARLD
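Compounds were preincubated with 20 nM G9a for 15 min, after which biotinylated H3K9 peptide (500 nM) and SAM (20 uM) started a 2 h room-temperature reaction. Monomethylated product was quantified by antibody-based AlphaScreen chemiluminescence.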
HP1b chromo inh: HTS for Inhibitors of HP1-beta Chromodomain Interactions with Methylated Histone Tails. AlphaScreen HP1-beta / biotin-H3K9me3 peptide binding. Potency, µM (doses to about 114 µM), inactives show top-dose activity change, negative = inhibition, hits mostly inhibitors. 0.56% of 390,000 active; further: nearly all actives have a fitted effect of over 70% in size
Target sequence (P83916 whole entry, looked up): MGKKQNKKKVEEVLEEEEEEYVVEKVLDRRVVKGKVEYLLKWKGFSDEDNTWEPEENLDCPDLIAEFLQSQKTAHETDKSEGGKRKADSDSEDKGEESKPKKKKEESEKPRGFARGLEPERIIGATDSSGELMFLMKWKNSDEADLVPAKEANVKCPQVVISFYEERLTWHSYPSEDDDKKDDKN
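HP1-beta protein (50 nM final) preincubated 30 min at room temperature with biotinylated H3(1-18)K9me3 peptide (50 nM) in PBS pH 7.4, 0.01% Tween-20, then compound added for 30 min. AlphaScreen streptavidin donor/nickel chelate acceptor beads (10 ug/mL final), 30 min dark, luminescence read.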
Active calls of the source: *; ? = inconclusive; · = no result given; [ ] = another dose, or the depositor's remark. Only some compounds are listed: those with a hit (about 12% of all), similar ones and a draw of the others. The call rests on the fitted dose curve; in most records, active means well fitted curve in the direction sought with a large enough effect; inconclusive means small, poorly fitted or top-dose-only effect, or another doubt; inactive means no such curve, though single readings can be large; an effect the other way counts as inactive or inconclusive. Potency means the concentration at half of the fitted maximal effect.

SMILES	Sfp inh	JMJD2A Tudor inh	BAZ2B inh	G9a block	HP1b chromo inh
CCc1ccc(NC(=O)c2nc(S(=O)(=O)Cc3ccccc3)ncc2Cl)cc1	-26%	·	-26%	?	·
CC(NC(=O)c1ccc(Cl)cc1)c1nnc(SCC(=O)NC2=NCCS2)n1C (configuration not stated)	11%	-6%	1%	-3%	2%
NS(=O)(=O)c1ccc(O)c(NC(=O)c2ccc([N+](=O)[O-])o2)c1	11µM*	50µM*	-16%	?	45µM*
Oc1ccc(/C=N/N(c2ccccc2)c2ccccc2)c(O)c1O	-41%	·	25µM*	14µM*	·
COc1cccc2c(=O)c(C(=O)NCCc3ccccc3)c[nH]c12	·	-22%	·	·	16%
CC(=O)Cc1cc2cc([N+](=O)[O-])ccc2oc1=O	5%	-10%	-4%	-6%	16%
COc1ccccc1N(C)S(=O)(=O)c1ccc(C(=O)Nc2ccc(N3CCOCC3)cc2)cc1	15%	?	?	40µM*	0%
COc1ccc(CNC(=O)CSc2ncc3c(n2)-c2cc(Cl)ccc2N(C)S3(=O)=O)cc1	·	-5%	2%	1%[59 µM]	12%
CCCCCC(=O)N/N=C(\C)c1ccccn1	?	-19%	-33%	?	43%
O=S(=O)(O)c1cc(O)c2cc(Nc3ccccc3)ccc2c1	·	14µM*	·	·	35µM*
CCCCOCc1cc(CN2CCN(c3cccc(Cl)c3)CC2)c(O)c2ncccc12	·	4µM*	5.6µM*	-2%[59 µM]	59%
COc1ccc(NC(=O)CCCC(=O)NCCc2ccc(OC)c(OC)c2)cc1	14%	-6%	-8%	7%	11%
COc1ccc(CNc2cccc3[nH]c(C(F)(F)F)nc23)cc1OC	?	?	50µM*	-29%[2.33 µM]	-26%
COc1cc(CNCc2ccccc2)ccc1OCC(O)c1ccccc1 (configuration not stated)	-13%	20µM*	?	11µM*	-8%
Cc1ccc(S(=O)(=O)Nc2cccc3c2O[C@H](CN(C)Cc2ccccc2)[C@@H](C)CN([C@H](C)CO)C3=O)cc1	·	-23%	·	·	42%
CC(=NNc1nc2ccccc2o1)c1ncccn1	·	10µM*	·	·	-1%
CCOC(=O)CNC(=O)CSc1nc(-c2ccc(C)cc2)ns1	10%	6%	-3%	50µM*	53%
CCOc1ccc(-c2nnc3ccc(SCc4ccc(C(=O)OC)o4)nn23)cc1	11µM*	-36%	3%	11µM*	12%
O=C(NCCc1ccccc1)c1cc(-c2ccc(Cl)c(Cl)c2)on1	·	-9%	12%	14%[59 µM]	14%
CC(C)NC(=O)CC1Nc2c3ccccc3nc(=S)n2C1=O (configuration not stated)	?	-2%	-1%	17%[2.33 µM]	54%
CCN1CCOC(=O)C1CC(=O)Nc1ccc(Br)cc1 (configuration not stated)	·	-13%	-36%	2.5µM*	-14%
O=C(O)/C=C/C(=O)N1CCN(C(=O)/C=C/C(=O)O)CC1	2%	?	-5%	-20%[59 µM]	-11%
COC(=O)[C@@]1(Cc2ccc(OC)cc2)[C@H]2c3cc(C(=O)N4CCCC4)n(Cc4ccc(S(C)(=O)=O)cc4)c3C[C@H]2CN1C(=O)c1ccccc1	15%	·	·	·	·
COn1c(SC2CCCCC2)nc2ccccc2c1=O	-19%	27%	43%	22µM*	78%
Cc1ccc(C)c(N2CCN(C(=O)CCn3c(=O)c4cccn4c4cccnc43)CC2)c1	·	?	-12%	-4%[59 µM]	-15%
SMILES	Sfp inh	JMJD2A Tudor inh	BAZ2B inh	G9a block	HP1b chromo inh
C/C(=N\N1C(=O)c2ccccc2NC1c1ccco1)c1ccccc1O (configuration not stated)	18%	?	71µM*	-45%	?
COc1ccc(CNC(=O)COC(=O)Cc2ccc(Br)cc2)cc1	·	-6%	·	·	15%[57 µM]
CC(=O)CSc1nc(-c2cccs2)c(C#N)c(=O)[nH]1	?	-31%	-12%	·	18%
Cc1noc(NS(=O)(=O)c2ccc(N/C=C\C(=O)c3ccccc3)cc2)c1C	-2%	2%[11.4 µM]	-34%	50µM*	-17%
COc1cccc(-n2c(=S)sc3c(=O)n(-c4ccccc4OC)c(=S)[nH]c32)c1	20%	?	?	?	-6%
CCOc1ccc(NC(=O)C2CCCN2S(=O)(=O)c2ccc3c(c2)C(C)(C)C(=O)N3C)cc1 (configuration not stated)	18%	-12%	-2%	-6%	18%
C[C@@H](O)C#C[Si](C)(C)c1ccccc1	8%	·	·	·	·
CCN1C(=O)[C@H]2[C@H]3[C@H](O)[C@H](O)C/C(=N/NC(=O)OCc4ccccc4)[C@@H]3CC[C@@H]2C1=O	6%	·	·	·	·
O=C(Nc1ccccc1F)c1ccc(CN2CCN(c3ccccc3)CC2)cc1	20%	?	-39%	79µM*	-2%
Cc1cccc(NC(=O)c2ccccc2NC(=O)C2CCCCC2)c1C	28µM*	-13%	50µM*	15%[0.501 µM]	0%
COc1cc(C)ccc1OCCOc1cc(C)ccc1Cl	-26%	-27%[11.4 µM]	?	?	31%
Cn1c(=O)c(-c2cc(Br)ccc2N)nc2ccccc21	-19%	?	-17%	50µM*	-20%
N#Cc1ccc(OCC(=O)NCCCn2ccnc2)cc1	·	63µM*	·	·	9%[57 µM]
C/C(=N\N=C(N)N)c1ccc(Cl)c(Cl)c1	-1%	-18%	-12%	50µM*	-11%
CCOc1ccccc1C(=O)NCC(=O)N(C)Cc1cccnc1	17%	-5%	-5%	40µM*	14%
Cc1cccc(-c2noc(CN(C(=O)COc3ccc(C(C)C)cc3)C(C)C)n2)c1	·	13%	18%	31%[59 µM]	58%
Cn1cc(-c2cc3n(n2)CCC(=O)N3CC(=O)O)c2ccccc21	·	-2%	-11%	3%[59 µM]	31%
COc1cccc(CNC(=O)NCc2noc3ccc(C)cc23)c1	·	-11%	-12%	-32%[59 µM]	31%
O=C(CN1CCc2ccccc2C1)Nc1ccc(F)cc1	20%	6%	2%	20%[59 µM]	33%
CCN(CC)S(=O)(=O)c1ccc2c(c1)c(=O)c(C(=O)N1CCN(c3cc(Cl)ccc3C)CC1)cn2C	·	-9%	·	-3%[59 µM]	28%
